In PubChem BioAssay (NCATS) one finds activation, Potency and viability data, which are given here for six compounds.

Each structure is given as a SMILES string. “And” between values parts separate entries of the source, which are not always exact repeats. Equal entries are not always repeated. Inconclusive results are not listed. Values without a mark were called inactive. The source made the active and inactive calls. Calls come from the whole dose curve; as a rule, active = well fitted curve in the direction sought with a large enough effect; inconclusive = small, poorly fitted or top-dose-only effect, or another doubt; inactive = no such curve, though single readings can be large; an effect the other way counts as inactive or inconclusive.

Test [1] addresses Cellular tumor antigen p53 (Homo sapiens) (UniProt P04637). The experiment in a line: Primary qHTS for small molecule compounds that upregulate eGFP-tagged delta133p53alpha (in N-terminal) cells. (AID 2060322).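 For activation: series mostly up to about 56 µM; 0% = DMSO vehicle and 100% = reference activator.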 Note: nearly all actives have a fitted effect of over 75% in size. Note: potency is the fitted concentration of half-maximal effect. The following applies: NCI-H358 eGFP-delta133p53alpha fluorescence, 24 h; activation: stronger effect = higher value. The essentials: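 NCI-H358 cells pre-induced 24 h with 10 ng/ml doxycycline to express N-terminal eGFP-delta133p53alpha, then dosed 24 h at 37C without doxycycline; fixed, Hoechst-stained, GFP intensity by laser scanning cytometry, normalized to DMSO (0%) and 57.5 uM 5-azacytidine (100%).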
A general note: qHTS replaces the single test concentration by a dilution series.

In test [2] the target is Aldehyde dehydrogenase, mitochondrial (Homo sapiens) (UniProt P05091). The experiment in a line: qHTS for Inhibitors of the Aldehyde Dehydrogenase Family (ALDH2) Primary screen (AID 2061308).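 Note: plate controls were vehicle for no effect and reference inhibitor for full effect; nearly all actives have a fitted effect of over 55% in size.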
Test [3] deals with Retinaldehyde dehydrogenase 3 (Homo sapiens) (UniProt P47895). The experiment in a line: qHTS for Inhibitors of the Aldehyde Dehydrogenase Family (ALDH1A3) Primary screen (AID 2061315).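 Note: plate controls were DMSO vehicle for no effect and reference inhibitor for full effect.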
A short description of test [4]: BET inhibitor-based combinations targeting novel dependencies in MECOM-rearranged (r) AML: SET-2 cell line (AID 2202231).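 For viability: plate controls were DMSO treated cells for no effect and wells without cells for full effect.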 Note: nearly all actives have a fitted effect of over 35% in size. Note: potency is the fitted concentration of half-maximal effect. The following applies: SET-2 AML cells viability, CellTiter-Glo luminescence, 48 h; viability: stronger effect = lower value, concentration not given here. The method, boiled down: (§1)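 Here, 11-point titrations of each agent were applied to 500 seeded cells and incubated 48 hr; CellTiter-Glo signal, scaled against DMSO and empty wells, was integrated as AUC, then Z-scored within the individual line.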
(In general: ATP-based viability assays read luminescence as a measure of living cells.)

Test [5] in a line: BET inhibitor-based combinations targeting novel dependencies in MECOM-rearranged (r) AML: OCI-AML3 cell line (AID 2202232). Note: nearly all actives have a fitted effect of over 35% in size. Note: potency is the fitted concentration of half-maximal effect. The following applies: Potency: OCI-AML3 viability. The method, boiled down: as §1
A short description of test [6]: BET inhibitor-based combinations targeting novel dependencies in MECOM-rearranged (r) AML: HNT-34 cell line (AID 2202234). Note: nearly all actives have a fitted effect of over 35% in size. Note: potency is the fitted concentration of half-maximal effect. The essentials:
(§2)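 Normalized to DMSO and empty-well controls, the luminescence data from CellTiter-Glo after 48 hr drug exposure were fitted across 11 concentrations. Reported metrics are area under the dose-response curve and its Z-transformed form.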

Test [7] is described as follows: BET inhibitor-based combinations targeting novel dependencies in MECOM-rearranged (r) AML: AML-194 cell line (AID 2202237; note: nearly all actives have a fitted effect of over 40% in size; note: potency is the fitted concentration of half-maximal effect). The essentials: as §1
A short description of test [8]: BET inhibitor-based combinations targeting novel dependencies in MECOM-rearranged (r) AML: UCSD-AML1 cell line (AID 2202235). Note: nearly all actives have a fitted effect of over 40% in size. Note: potency is the fitted concentration of half-maximal effect. The essentials:
as §2

Test [9] is described as follows: BET inhibitor-based combinations targeting novel dependencies in MECOM-rearranged (r) AML: AML-191 cell line (AID 2202236; note: nearly all actives have a fitted effect of over 35% in size; note: potency is the fitted concentration of half-maximal effect). The essentials:
as §1

Test [10] is described as follows: BET inhibitor-based combinations targeting novel dependencies in MECOM-rearranged (r) AML: MV-4-11 cell line (AID 2202233). Note: nearly all actives have a fitted effect of over 45% in size. Note: potency is the fitted concentration of half-maximal effect. The method, boiled down:
as §2

Chain of Cellular tumor antigen p53 (Homo sapiens) (P04637 whole entry, looked up): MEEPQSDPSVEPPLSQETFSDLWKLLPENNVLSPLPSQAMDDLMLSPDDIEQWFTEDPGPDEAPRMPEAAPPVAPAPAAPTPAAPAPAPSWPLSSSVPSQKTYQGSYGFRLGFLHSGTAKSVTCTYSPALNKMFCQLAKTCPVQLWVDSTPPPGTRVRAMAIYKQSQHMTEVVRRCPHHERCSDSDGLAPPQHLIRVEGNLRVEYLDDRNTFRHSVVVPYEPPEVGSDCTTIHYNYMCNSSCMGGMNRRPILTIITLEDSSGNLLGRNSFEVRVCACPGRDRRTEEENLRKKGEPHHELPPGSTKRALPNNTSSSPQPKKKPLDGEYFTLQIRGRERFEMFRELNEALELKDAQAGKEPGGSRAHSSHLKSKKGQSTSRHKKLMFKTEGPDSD

Take `C[C@@H](NCCCc1cccc(C(F)(F)F)c1)c1cccc2ccccc12`: in test [1], the activation was 1.97%. The Potency entry in test [2] and in test [3] was “inactive” throughout. Also, the Potency in [4] is 23.5 µM (active); in test [5], 16.6 µM (active); in test [6] it was 26.3 µM (active); in [7], 26.3 µM (active).

By viability is commonly meant a read-out of living cells in per cent, often relative to untreated cells. As to `O=C(c1cncc(Br)c1)N1CCC(N2CCCC2)CC1`, the activation in test [1] is -12.4% and 0.333%. In addition, the Potency entry in test [2], in test [3], in [5], in [6], in test [8] and in test [9] was “inactive” each time. In addition, in test [7], the Potency entry was “inactive”. Moreover, the viability in test [4] was 113%.

Take `CN(C)C/C=C/C(=O)Nc1cccc(C(=O)Nc2cccc(Nc3ncc(Cl)c(-c4c[nH]c5ccccc45)n3)c2)c1`: the Potency is 0.239 µM (active) in test [1]; 1.05 µM (active) in [4]; 0.166 µM (active) in [5]; 0.0033 µM (active) in test [10]; 0.468 µM (active) in test [9]; 0.525 µM (active) in test [7]. Further, the Potency result in test [2] and in test [3] was “inactive” in each case.

Consider `CN1CCC(CNc2ccc3ncc(-c4cccc(OC(F)(F)F)c4)n3n2)CC1`, for which the Potency is 26.9 µM (active) in test [1]; 11.8 µM (active) in [4]; 8.33 µM (active) in [5]; 5.25 µM (active) in test [6]; 5.9 µM (active) in [8]; 5.25 µM (active) in test [9]. In addition, in test [7], the Potency is 4.17 µM (active). The Potency entry in [2] and in test [3] was “inactive” each time.

Turning to `N#Cc1ccnc(N2C(=O)CC[C@H]2C(=O)N(c2cncc(F)c2)[C@H](C(=O)NC2CC(F)(F)C2)c2ccccc2Cl)c1`, in [1], the activation is -19.7% and -8.38%. Moreover, the Potency result in [2], in test [3], in test [5], in [10] and in test [7] was “inactive” each time. The viability in test [4] was 105%.

Turning to `N[C@@H](Cc1cc(I)c(Oc2cc(I)c(O)c(I)c2)c(I)c1)C(=O)O`, the activation in test [1] is -1.69% and -8.29% and -5.67%. For the same compound, the Potency entry in [2], in test [3], in test [5], in test [10], in test [8] and in test [9] was “inactive” in each case. For the same compound, in test [7], the Potency result is “inactive”. Further, the viability in [4] was 108%.
